Reference: PubChem BioAssay (NCATS)
“And” between values parts separate entries of the source, which are not always exact repeats. Equal values may be shown once. Records with an inconclusive call do not appear. Entries that show only a call come without a potency. The source made the active and inactive calls. Calls follow the shape of the full dose curve; tested in HEK293 reporter line.

Assay: qHTS for Inhibitors of the Functional Ribonucleoprotein Complex (vRNP) of Lassa (LASV) Arenavirus: LASV Primary Screen - GLuc reporter signal (AID 1347082); also: nearly all actives have a fitted effect of over 60% in size
Settings: LASV minigenome vRNP, Gaussia luciferase reporter; series mostly up to 57.5 µM; activity change, negative = inhibition: at the top concentration

| Compound | Potency | activity change, negative = inhibition |
| --- | --- | --- |
| CN1CCN(C2=Nc3ccccc3Oc3ccc(Cl)cc32)CC1 | inactive |  |
| COc1ccccc1Oc1c(NS(=O)(=O)c2ccc(C(C)(C)C)cc2)nc(-c2ncccn2)nc1OCCO |  | 1.13% (inactive) |
| CCCCc1ncc(/C=C(\Cc2cccs2)C(=O)O)n1Cc1ccc(C(=O)O)cc1 |  | -2.26% (inactive) |
| OCCN1CCN(CCCN2c3ccccc3Sc3ccc(Cl)cc32)CC1 | inactive |  |
| C[C@]12CC[C@@H]3c4ccc(O)cc4C[C@@H](CCCCCCCCCS(=O)CCCC(F)(F)C(F)(F)F)[C@H]3[C@@H]1CC[C@@H]2O (stereo partly drawn) | inactive |  |
| CNCCCN1c2ccccc2CCc2ccccc21 | inactive |  |
| CC(C)Oc1ccc2c(=O)c(-c3ccccc3)coc2c1 | inactive |  |
| O=C(O)P(=O)(O)O |  | 2.78% (inactive) |
| CC/C(=C(\c1ccccc1)c1ccc(OCCN(C)C)cc1)c1ccccc1 | inactive |  |
| Cc1ccsc1C(=CCCN1CCC[C@@H](C(=O)O)C1)c1sccc1C |  | 14.1% (inactive) |
| NCCCC(O)(P(=O)(O)O)P(=O)(O)O | inactive |  |
| CC1(C)NC(=O)N(c2ccc([N+](=O)[O-])c(C(F)(F)F)c2)C1=O | inactive |  |
| COc1ccccc1OCC(O)COC(N)=O (stereo not drawn) | inactive |  |
| CCC1C(=O)OCC1Cc1cncn1C (stereo not drawn) | inactive |  |
| COc1cc2c(N3CCN(C(=O)Nc4ccc(OC(C)C)cc4)CC3)ncnc2cc1OCCCN1CCCCC1 | inactive |  |
| CN1C(CCl)Nc2cc(Cl)c(S(N)(=O)=O)cc2S1(=O)=O (stereo not drawn) |  | 6.06% (inactive) |
| Clc1ccc2c(c1)C(N1CCNCC1)=Nc1ccccc1O2 | inactive |  |
| O[C@@H]1CO[C@H]2[C@@H]1OC[C@@H]2O |  | -1.55% (inactive) |
| Cc1ccccc1C(OCCN(C)C)c1ccccc1 (stereo not drawn) | inactive |  |
| O=C(CCCCCCC(=O)Nc1ccccc1)NO |  | -36.3% (inactive) |

| Compound | Potency | activity change, negative = inhibition |
| --- | --- | --- |
| O=C(O)COCCN1CCN(C(c2ccccc2)c2ccc(Cl)cc2)CC1 (stereo not drawn) | inactive |  |
| Cc1ccc(-c2cc(C(F)(F)F)nn2-c2ccc(S(N)(=O)=O)cc2)cc1 | inactive |  |
| CCCNC(=O)NS(=O)(=O)c1ccc(Cl)cc1 | inactive |  |
| Oc1cn2c(n1)Nc1ccc(Cl)c(Cl)c1C2 |  | 8.81% [at 24.7 µM] (inactive) |
| C[C@H]1c2cccc(O)c2C(O)=C2C(=O)[C@]3(O)C(O)=C(C(N)=O)C(=O)[C@@H](N(C)C)[C@@H]3[C@@H](O)[C@@H]21 | inactive |  |
| COc1ccccc1OCC(O)CN1CCN(CC(=O)Nc2c(C)cccc2C)CC1 (stereo not drawn) | inactive |  |
| NS(=O)(=O)c1cc2c(cc1C(F)(F)F)NCNS2(=O)=O |  | -8.24% (inactive) |
| CN1CCC(=C2c3ccccc3C=Cc3ccccc32)CC1 | inactive |  |
| O=C1C(=O)c2ccccc2C(O)=C1C1CCC(c2ccc(Cl)cc2)CC1 (stereo not drawn) |  | 3.53% (inactive) |
| CCOC(=O)c1ncn2c1CN(C)C(=O)c1cc(F)ccc1-2 | inactive |  |
| CCCN1C[C@H](CSC)C[C@@H]2c3cccc4[nH]cc(c34)C[C@H]21 | inactive |  |
| CCOC(=O)Nc1ccc2c(c1)N(C(=O)CCN1CCOCC1)c1ccccc1S2 |  | -10.3% (inactive) |
| O=C1[C@H](CC[C@H](O)c2ccc(F)cc2)[C@@H](c2ccc(O)cc2)N1c1ccc(F)cc1 |  | -1.88% (inactive) |
| Cc1ccc(-n2[nH]c(C)c(N=Nc3cccc(-c4cccc(C(=O)O)c4)c3O)c2=O)cc1C |  | -0.687% (inactive) |
| O=c1[nH]cnc2c1ncn2[C@H]1CC[C@@H](CO)O1 |  | 3.23% (inactive) |
| COc1cc2nc(N3CCN(C(=O)C4COc5ccccc5O4)CC3)nc(N)c2cc1OC (stereo not drawn) | inactive |  |
| CCOC(=O)N1CCC(=C2c3ccc(Cl)cc3CCc3cccnc32)CC1 | inactive |  |
| Cc1ccnc2c1NC(=O)c1cccnc1N2C1CC1 | inactive |  |
| CN(C)CCc1c[nH]c2ccc(C[C@H]3COC(=O)N3)cc12 | inactive |  |

Assay: qHTS for Inhibitors of the Functional Ribonucleoprotein Complex (vRNP) of Lassa (LASV) Arenavirus: Viability assay - alamar blue signal for LASV Primary Screen (AID 1347083); also: nearly all actives have a fitted effect of over 80% in size; also: potency is read from the fitted curve at half-maximal effect
Settings: cell viability, alamar blue fluorescence (LASV minigenome counter-screen); series mostly up to 57.5 µM; activity change, negative = reduced viability: at the top concentration

| Compound | Potency | activity change, negative = reduced viability |
| --- | --- | --- |
| CN1CCN(C2=Nc3ccccc3Oc3ccc(Cl)cc32)CC1 | inactive |  |
| COc1ccccc1Oc1c(NS(=O)(=O)c2ccc(C(C)(C)C)cc2)nc(-c2ncccn2)nc1OCCO |  | 3.19% (inactive) |
| CCCCc1ncc(/C=C(\Cc2cccs2)C(=O)O)n1Cc1ccc(C(=O)O)cc1 |  | -2.96% (inactive) |
| OCCN1CCN(CCCN2c3ccccc3Sc3ccc(Cl)cc32)CC1 |  | -3.24% (inactive) |
| C[C@]12CC[C@@H]3c4ccc(O)cc4C[C@@H](CCCCCCCCCS(=O)CCCC(F)(F)C(F)(F)F)[C@H]3[C@@H]1CC[C@@H]2O (stereo partly drawn) | inactive |  |
| CNCCCN1c2ccccc2CCc2ccccc21 | inactive |  |
| CC(C)Oc1ccc2c(=O)c(-c3ccccc3)coc2c1 | inactive |  |
| O=C(O)P(=O)(O)O |  | 0.861% (inactive) |
| CC/C(=C(\c1ccccc1)c1ccc(OCCN(C)C)cc1)c1ccccc1 | inactive |  |
| Cc1ccsc1C(=CCCN1CCC[C@@H](C(=O)O)C1)c1sccc1C |  | 7.55% (inactive) |
| NCCCC(O)(P(=O)(O)O)P(=O)(O)O | inactive |  |
| CC1(C)NC(=O)N(c2ccc([N+](=O)[O-])c(C(F)(F)F)c2)C1=O | inactive |  |
| COc1ccccc1OCC(O)COC(N)=O (stereo not drawn) | inactive |  |
| CCC1C(=O)OCC1Cc1cncn1C (stereo not drawn) | inactive |  |
| COc1cc2c(N3CCN(C(=O)Nc4ccc(OC(C)C)cc4)CC3)ncnc2cc1OCCCN1CCCCC1 | inactive |  |
| CN1C(CCl)Nc2cc(Cl)c(S(N)(=O)=O)cc2S1(=O)=O (stereo not drawn) |  | 15.9% (inactive) |
| Clc1ccc2c(c1)C(N1CCNCC1)=Nc1ccccc1O2 | inactive |  |
| O[C@@H]1CO[C@H]2[C@@H]1OC[C@@H]2O |  | 9.52% (inactive) |
| Cc1ccccc1C(OCCN(C)C)c1ccccc1 (stereo not drawn) | inactive |  |
| O=C(CCCCCCC(=O)Nc1ccccc1)NO | 8.91 µM (active) and 7.69 µM (active) |  |

| Compound | Potency | activity change, negative = reduced viability |
| --- | --- | --- |
| O=C(O)COCCN1CCN(C(c2ccccc2)c2ccc(Cl)cc2)CC1 (stereo not drawn) | inactive |  |
| Cc1ccc(-c2cc(C(F)(F)F)nn2-c2ccc(S(N)(=O)=O)cc2)cc1 | inactive |  |
| CCCNC(=O)NS(=O)(=O)c1ccc(Cl)cc1 | inactive |  |
| Oc1cn2c(n1)Nc1ccc(Cl)c(Cl)c1C2 |  | 7.22% [at 24.7 µM] (inactive) |
| C[C@H]1c2cccc(O)c2C(O)=C2C(=O)[C@]3(O)C(O)=C(C(N)=O)C(=O)[C@@H](N(C)C)[C@@H]3[C@@H](O)[C@@H]21 | inactive |  |
| COc1ccccc1OCC(O)CN1CCN(CC(=O)Nc2c(C)cccc2C)CC1 (stereo not drawn) | inactive |  |
| NS(=O)(=O)c1cc2c(cc1C(F)(F)F)NCNS2(=O)=O |  | -3.04% (inactive) |
| CN1CCC(=C2c3ccccc3C=Cc3ccccc32)CC1 | inactive |  |
| O=C1C(=O)c2ccccc2C(O)=C1C1CCC(c2ccc(Cl)cc2)CC1 (stereo not drawn) |  | 2.25% (inactive) |
| CCOC(=O)c1ncn2c1CN(C)C(=O)c1cc(F)ccc1-2 | inactive |  |
| CCCN1C[C@H](CSC)C[C@@H]2c3cccc4[nH]cc(c34)C[C@H]21 | inactive |  |
| CCOC(=O)Nc1ccc2c(c1)N(C(=O)CCN1CCOCC1)c1ccccc1S2 |  | -2.29% (inactive) |
| O=C1[C@H](CC[C@H](O)c2ccc(F)cc2)[C@@H](c2ccc(O)cc2)N1c1ccc(F)cc1 |  | 2.24% (inactive) |
| Cc1ccc(-n2[nH]c(C)c(N=Nc3cccc(-c4cccc(C(=O)O)c4)c3O)c2=O)cc1C |  | 11.5% (inactive) |
| O=c1[nH]cnc2c1ncn2[C@H]1CC[C@@H](CO)O1 |  | 6.45% (inactive) |
| COc1cc2nc(N3CCN(C(=O)C4COc5ccccc5O4)CC3)nc(N)c2cc1OC (stereo not drawn) | inactive |  |
| CCOC(=O)N1CCC(=C2c3ccc(Cl)cc3CCc3cccnc32)CC1 |  | -3.9% (inactive) |
| Cc1ccnc2c1NC(=O)c1cccnc1N2C1CC1 |  | -1.89% (inactive) |
| CN(C)CCc1c[nH]c2ccc(C[C@H]3COC(=O)N3)cc12 | inactive |  |
